# Laboratory results from PubChem BioAssay (EPA / NIEHS).
# Inconclusive results are not listed. The source made the active and inactive calls. The calls were made as follows, unless noted: active = hit-call score of the fitted dose curve at least 0.9, where 1 is the maximum; inactive = score below 0.9.
# Assay: CCTE_Mundy_HCI_Cortical_NOG_NeuriteLength: CCTE's Neurite Outgrowth Assay in rat cortical cells for Neurite Length, Mundy Lab (AID 2284213)
# Settings: not given
# Outline: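 First, rat primary cortical cells were plated and, 2 h later, given test chemical as a 1/10 dilution. Finally, βIII-tubulin immunostaining enabled automated imaging of neurite length.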
row,SMILES,outcome
1,NC(=O)NO,inactive
2,O=P(OC(CCl)CCl)(OC(CCl)CCl)OC(CCl)CCl,inactive
3,CC[C@H]1OC(=O)[C@H](C)[C@@H](O[C@H]2C[C@@](C)(OC)[C@@H](O)[C@H](C)O2)[C@H](C)[C@@H](O[C@@H]2O[C@H](C)C[C@H](N(C)C)[C@H]2O)[C@](C)(O)C[C@@H](C)C(=O)[C@H](C)[C@@H](O)[C@]1(C)O,inactive
4,Cn1c(=O)c2c(ncn2C)n(C)c1=O,inactive

# Assay: CCTE_Mundy_HCI_Cortical_Synap_Neur_Matur_NeuriteLength: CCTE's Synaptogenesis and Neurite Maturation Assay in rat cortical cells for Neurite Length, Mundy Lab (AID 2284214)
# Settings: not given
# Outline: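 Cultures of rat primary cortical cells received chemical at DIV 7 and were fixed at DIV 12, after glial arrest with AraC at DIV 5. Neurite length was measured by automated imaging of MAP2 immunofluorescence.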
row,SMILES,outcome
1,NC(=O)NO,inactive
2,O=P(OC(CCl)CCl)(OC(CCl)CCl)OC(CCl)CCl,inactive
3,CC[C@H]1OC(=O)[C@H](C)[C@@H](O[C@H]2C[C@@](C)(OC)[C@@H](O)[C@H](C)O2)[C@H](C)[C@@H](O[C@@H]2O[C@H](C)C[C@H](N(C)C)[C@H]2O)[C@](C)(O)C[C@@H](C)C(=O)[C@H](C)[C@@H](O)[C@]1(C)O,inactive
4,Cn1c(=O)c2c(ncn2C)n(C)c1=O,inactive
5,O=C1CCC(N2C(=O)c3ccccc3C2=O)C(=O)N1 (stereo not given),inactive

# Assay: CCTE_Mundy_HCI_Cortical_Synap_Neur_Matur_NeuriteSpotCountPerNeuron: CCTE's Synaptogenesis and Neurite Maturation Assay in rat cortical cells for Neurite Spot Count per Neuron Count, Mundy Lab (AID 2284215)
# Settings: not given
# Outline: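 Synapse density is scored as synaptophysin spots along neurites per neuron in fixed rat cortical neurons, measured at DIV 12 after chemical dosing at DIV 7. DMSO is the negative control and activity baseline.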
SMILES,outcome,AC50
NC(=O)NO,inactive,
O=P(OC(CCl)CCl)(OC(CCl)CCl)OC(CCl)CCl,,2980 nM (active)
CC[C@H]1OC(=O)[C@H](C)[C@@H](O[C@H]2C[C@@](C)(OC)[C@@H](O)[C@H](C)O2)[C@H](C)[C@@H](O[C@@H]2O[C@H](C)C[C@H](N(C)C)[C@H]2O)[C@](C)(O)C[C@@H](C)C(=O)[C@H](C)[C@@H](O)[C@]1(C)O,inactive,
Cn1c(=O)c2c(ncn2C)n(C)c1=O,inactive,
O=C1CCC(N2C(=O)c3ccccc3C2=O)C(=O)N1 (stereo not given),inactive,

# Assay: TAMU_PeakParms_SingleDonor1434_Chronotropy: Texas A&M University (TAMU) 1.5-hr Human Induced Pluripotent Stem Cell (iPSC)-derived Cardiomyocytes Calcium (Ca+2) Flux Assay for Cardiotoxicity: Chronotropy (changes in peak frequency) (AID 2284217)
# Settings: actives raise or lower the signal
# Method: TAMU_PeakParms is a cell-based, multiplexed-readout assay that uses iPSC-derived cardiomyocytes with measurements taken at 1.5 hours after chemical dosing in a microplate: 384-well plate.TAMU_PeakParms_SingleDonor1434_Chronotopy is a phenotype derived from the peak.freq.avg parameter and uses an EC05 as its POD (5% increase in beat rate, compared to controls). Peak.Freq.Avg measures the average peak frequency, in beats per second, using Fluorescence intensity as a functional reporter from Calcium (Ca+2) flux assay technology. Before modeling, data is preprocessed to remove data points where there is a cessation of beating (where peak.freq.avg equals 0) to ensure the capture of the upwards response that isn't confounded by the drop in beat rate at higher concentrations and to ensure the drop in beat rate is captured before asystole, which is captured elsewhere.Data from the assay component TAMU_PeakParms_SingleDonor1434_Chronotropy was analyzed into 1 assay endpoint. This assay endpoint, TAMU_PeakParms_SingleDonor1434_Chronotropy_Negative, was analyzed with bidirectional fitting relative to DMSO as the negative control and baseline of activity. Using a type of functional reporter, gain or loss-of-signal activity can be used to understand changes in the cardiac function. To generalize the intended target to other relatable targets, this assay endpoint is annotated to the cardiomyocyte function intended target family, where the subfamily is lowered beat rate.
# Each test compound from the chemical master plates was transferred into new tissue culture-treated 384-well microplates using acoustic dispensing (Labcyte Echo 550, Beckman Coulter, Indianapolis, IN) in amounts that would result in 5x concentrations (1, 5, 50, 500 uM) in the working plate in a final volume of 50 uL. Chemicals were randomly divided into 16 separate 384-well plates for screening such that the outer-most wells were left empty (308 wells were used on each plate). […]
row,SMILES,outcome
1,NC(=O)NO,inactive
2,CCCCCCc1ccc(O)cc1O,inactive
3,O=C1CCC(N2C(=O)c3ccccc3C2=O)C(=O)N1 (stereo not given),inactive

# Assay: CCTE_Mundy_HCI_Cortical_Synap_Neur_Matur_SynapseCount: CCTE's Synaptogenesis and Neurite Maturation Assay in rat cortical cells for Synapse Count, Mundy Lab (AID 2284218)
# Settings: not given
# Outline: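 Cells were plated, allowed 2 hr to attach, treated with AraC at DIV 5, then exposed to chemicals from DIV 7 until DIV 12. After fixation and MAP2/synaptophysin immunolabelling, synapses per neuron were quantified by automated imaging against DMSO.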
SMILES,outcome,AC50
NC(=O)NO,inactive,
O=P(OC(CCl)CCl)(OC(CCl)CCl)OC(CCl)CCl,,2980 nM (active)
CC[C@H]1OC(=O)[C@H](C)[C@@H](O[C@H]2C[C@@](C)(OC)[C@@H](O)[C@H](C)O2)[C@H](C)[C@@H](O[C@@H]2O[C@H](C)C[C@H](N(C)C)[C@H]2O)[C@](C)(O)C[C@@H](C)C(=O)[C@H](C)[C@@H](O)[C@]1(C)O,inactive,
Cn1c(=O)c2c(ncn2C)n(C)c1=O,inactive,
O=C1CCC(N2C(=O)c3ccccc3C2=O)C(=O)N1 (stereo not given),inactive,

# Assay: CCTE_Mundy_HCI_hN2_NOG_NeuriteLength: CCTE's Neurite Outgrowth Assay in human hN2 cells for Neurite Length, Mundy Lab (AID 2284220; active = hit-call score of the fitted dose curve at least 0.9, where 1 is the maximum)
# Settings: not given
# Outline: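 Read-out is neurite length from high-content imaging of βIII-tubulin/Alexa Fluor-488-labelled neurons, referenced to DMSO controls.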
row,SMILES,outcome
1,NC(=O)NO,inactive
2,Cn1c(=O)c2c(ncn2C)n(C)c1=O,inactive
3,O=C1CCC(N2C(=O)c3ccccc3C2=O)C(=O)N1 (stereo not given),inactive

# Assay: CCTE_Mundy_HCI_Cortical_Synap_Neur_Matur_NeuriteCount: CCTE's Synaptogenesis and Neurite Maturation Assay in rat cortical cells for Neurite Count, Mundy Lab (AID 2284222);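 also: exposure from day 7 to day 12 in vitro with readout at day 12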
# Settings: not given
# Outline: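 Chemical exposure runs DIV 7–12 in rat cortical cultures, glia suppressed by AraC at DIV 5; measurement is at DIV 12. Imaging-derived neurite counts are fitted against DMSO baseline.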
row,SMILES,outcome
1,NC(=O)NO,inactive
2,O=P(OC(CCl)CCl)(OC(CCl)CCl)OC(CCl)CCl,inactive
3,CC[C@H]1OC(=O)[C@H](C)[C@@H](O[C@H]2C[C@@](C)(OC)[C@@H](O)[C@H](C)O2)[C@H](C)[C@@H](O[C@@H]2O[C@H](C)C[C@H](N(C)C)[C@H]2O)[C@](C)(O)C[C@@H](C)C(=O)[C@H](C)[C@@H](O)[C@]1(C)O,inactive
4,Cn1c(=O)c2c(ncn2C)n(C)c1=O,inactive
5,O=C1CCC(N2C(=O)c3ccccc3C2=O)C(=O)N1 (stereo not given),inactive

# Assay: CCTE_Mundy_HCI_Cortical_Synap_Neur_Matur_CellBodySpotCount: CCTE's Synaptogenesis and Neurite Maturation Assay in rat cortical cells for Cell Body Spot Count, Mundy Lab (AID 2284223)
# Settings: not given
# Outline: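 Synapse number at neuronal cell bodies was quantified as synaptophysin puncta per neuron in rat cortical cultures exposed from DIV 7 to DIV 12. Values were normalised to DMSO.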
row,SMILES,outcome
1,NC(=O)NO,inactive
2,O=P(OC(CCl)CCl)(OC(CCl)CCl)OC(CCl)CCl,inactive
3,CC[C@H]1OC(=O)[C@H](C)[C@@H](O[C@H]2C[C@@](C)(OC)[C@@H](O)[C@H](C)O2)[C@H](C)[C@@H](O[C@@H]2O[C@H](C)C[C@H](N(C)C)[C@H]2O)[C@](C)(O)C[C@@H](C)C(=O)[C@H](C)[C@@H](O)[C@]1(C)O,inactive
4,Cn1c(=O)c2c(ncn2C)n(C)c1=O,inactive
5,O=C1CCC(N2C(=O)c3ccccc3C2=O)C(=O)N1 (stereo not given),inactive

# Assay: CCTE_Mundy_HCI_Cortical_NOG_BPCount: CCTE's Neurite Outgrowth Assay in rat cortical cells for Branch Point Count, Mundy Lab (AID 2284237);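 as to AC50: branch points counted about two days after chemical exposure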
# Settings: not given
# Outline: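 Measured 50.33 h after dosing, this morphology endpoint uses rat primary cortical cultures labelled for betaIII-tubulin. Branch points are quantified by high-content imaging, with DMSO as negative control and baseline.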
SMILES,outcome,AC50
NC(=O)NO,inactive,
O=P(OC(CCl)CCl)(OC(CCl)CCl)OC(CCl)CCl,,20800 nM (active)
CC[C@H]1OC(=O)[C@H](C)[C@@H](O[C@H]2C[C@@](C)(OC)[C@@H](O)[C@H](C)O2)[C@H](C)[C@@H](O[C@@H]2O[C@H](C)C[C@H](N(C)C)[C@H]2O)[C@](C)(O)C[C@@H](C)C(=O)[C@H](C)[C@@H](O)[C@]1(C)O,inactive,
Cn1c(=O)c2c(ncn2C)n(C)c1=O,inactive,
O=C1CCC(N2C(=O)c3ccccc3C2=O)C(=O)N1 (stereo not given),inactive,
